Test results reported in ChEMBL document CHEMBL3988442, “University of Dundee, Small-Polar-MMV Screening Library” (2021).

Target: AMP-activated protein kinase, AMPK (Homo sapiens) (UniProt P54646+O43741+P54619+Q9UGJ0+Q9Y478+Q13131+Q9UGI9)
Experiment: AMP-dependent Kinase enzyme assay. An in vitro enzyme assay that detects ADP turnover that is directly proportional to AMPK activity. This uses naive AMPK that is activated during the assay with MK-8722
Format: functional
Design: scale not given: direction of the effect not stated beside the values
Conditions: 30 µM

| Structure (SMILES) | Percent Effect |
| --- | --- |
| CCC(Nc1ccc(CCN2CCOCC2)cc1)C(N)=O (stereo not given) | -3.46% |
| c1cnc(Nc2ccc(C3CCCCN3Cc3ccncc3)cn2)nc1 (stereo not given) | 11.1% |
| Cc1ccccc1CN1CCCC1c1cccc(Nc2nccs2)n1 (stereo not given) | 16.4% |
| O=C(C1CC(c2ccccc2)=NO1)N1CCCCc2ccccc21 (stereo not given) | 4.65% |
| CC(=O)N1CCc2nc(N(C)C)nc(NCCc3ccccc3)c2CC1 | 3.82% |
| CN(Cc1ccc2c(c1)OCCO2)c1ncc(S(N)(=O)=O)s1 | -1.85% |
| CN(C)C1CCN(c2cc(-c3ccccc3)nc3ccnn23)C1 (stereo not given) | -0.347% |
| CC(NC(=O)c1ccc(C(N)=O)cc1)c1cccc(N2CCOC2=O)c1 (stereo not given) | 4.89% |
| CCCn1ccnc1-c1cccc(NC(=O)[C@H]2CCC(=O)N2)c1 | 11.3% |
| COc1ccc(CCn2cnc(C#N)n2)cc1 | -6.21% |
| c1ccc(OCCCn2ccnc2-c2cn(C3CCNCC3)nn2)cc1 | -1.92% |
| CCc1nc2n(n1)CC(NCc1cc3ccccc3o1)CC2 (stereo not given) | -3.35% |
| COc1ccc(CN(C)Cc2c(C)noc2C)c(Cl)c1OC | 6% |
| Cc1c(F)cccc1S(=O)(=O)N(C)CC(C)O (stereo not given) | 1.59% |
| Cc1nonc1CN(C)c1nc(-c2ccco2)nc2c1CCN(C)CC2 | 4.86% |
| COCCC(=O)NCCc1nc2cc(-c3ccc(OC)cc3)ncn2n1 | 20% |
| Cc1cc(N(C)C)nc(N2CCn3c(nnc3C(C)C)C2)n1 | 8.26% |
| Cc1cc(=O)[nH]c(-n2nc(-c3cccs3)cc2N)n1 | -13.8% |
| Cc1cnn(C2CN(Cc3nc4cc(Cl)ccc4n3C)C2)c1 | -6.13% |
| CN(C)S(=O)(=O)c1ccc(=O)n(CC2CCCCO2)c1 (stereo not given) | 8.37% |

| Structure (SMILES) | Percent Effect |
| --- | --- |
| COCCCN1CCN(C(=O)C(c2cccc(F)c2)N(C)C)CC1 (stereo not given) | -3.6% |
| CC(C)N(C)C(=O)C1CCN(Cc2cnc3ccccn23)CC1 | -1.05% |
| O=C(NCCn1ccnc1-c1cc2n(n1)CCCNC2)c1ccncc1 | 0.773% |
| Cc1nnc(NC(=O)c2c3c(nn2C2CCS(=O)(=O)C2)CCC3)s1 (stereo not given) | -6.11% |
| Cc1ncsc1CCN(C)C(=O)c1ccc(CN2CCCCC2)cc1 | 5.27% |
| CN1CC(C(=O)NCc2ccc(Br)cc2F)CC1=O (stereo not given) | 8.64% |
| Cc1ccc2ncccc2c1CN1CC[C@H](N(C)C)[C@H](CCC(=O)O)C1 | -2.6% |
| COC(=O)C(NC(=O)c1cc(C)ccc1C)c1cccnc1 (stereo not given) | 1.93% |
| CCCn1cc(NC(=O)c2cccc(CN3CC=CC3)c2)nn1 | 3.97% |
| COc1ccc(OC)c(S(=O)(=O)NC(=O)C(C)OC)c1 (stereo not given) | -3.05% |
| Cc1cc(CC(=O)NC2CCCN(c3ccccc3F)C2=O)n[nH]1 (stereo not given) | 10.6% |
| CC(c1ccon1)N(C)S(=O)(=O)NCc1ccccc1 (stereo not given) | 2.51% |
| CN(C)Cc1cccc(-c2cccnc2C(=O)NCC2CC2)c1 | 20.3% |
| Nc1cc(C(=O)N2CCC(Oc3cccc(C(F)(F)F)c3)CC2)ccn1 | -4.01% |
| CCn1cc(NC(=O)NCCN2CCCCCC2=O)cn1 | 87.7% |
| COc1ccccc1OCCc1nnc(NC(=O)C2CC23CCC3)s1 (stereo not given) | 8.73% |
| COc1ccc(CNC(C)c2cnn(C)c2)cc1OC1CCCC1 (stereo not given) | 8.55% |
| Cc1cc(-c2cc3nc(C)c(C)c(NCC4COCCO4)n3n2)no1 (stereo not given) | 17.6% |
| c1ccc(CCN2CCC(OCC3CCCCO3)CC2)nc1 (stereo not given) | 11.2% |
| COc1cccc2c1OCC(Cc1cc(C(N)=O)ccn1)C2 (stereo not given) | -13% |
